Our source for the growth values is PubChem BioAssay (NCI).

Compounds without any hit were thinned out: in the full panel of roughly 83,000, 20% have a hit.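 Compound tested at a single concentration for 48 hours in 96-well plates; a percent growth value below 10 was scored as active.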 Unmarked numbers belong to inactive results. The source made the active and inactive calls.

One assay deals with T-47D breast. Put plainly: NCI-60 one-dose screen, 48 h (100 = growth as untreated, 0 = no growth, -100 = all killed). The note with it: 10 µM.
`COc1ccc(C(=O)CC(CC(=O)c2ccc(OC)cc2)c2c(C)nn(-c3ccccc3)c2Cl)cc1`: the growth is 109%.
Still for that read-out and setting: as for `CCCN1CN2C(=O)N3CN(CCC)CN4C(=S)N(C1)C2C34` (stereo not drawn), the figure is 90%; as for `NC1=NC(c2ccccc2)C2=C(N1)/C(=C/c1ccccc1)CCC2` (stereo not drawn), 93.1%; as for `C[C@]12CC[C@@H]3c4ccc(O)cc4CC[C@H]3[C@@H]1CC[C@@H]2NS(=O)(=O)c1ccc(C(F)(F)F)cc1`, 25%.
Turning to `OCC1OC(n2cnc3c(NCc4ccco4)ncnc32)C(O)C1O` (stereo not drawn), the growth is 8.92% (active).
Still for that read-out and setting: as for `COc1cc(C2CC(c3cc(Cl)c(C)cc3O)=NN2c2ccc(S(N)(=O)=O)cc2)cc(OC)c1OC` (stereo not drawn), the figure is -1.47% (active).
Still for that read-out and setting: the value for `N=C1S/C(=C/c2ccc(-c3ccc4c(c3)C(=O)NC4=O)o2)C(=O)N1c1ccc(Br)cc1` was 19.9%.
Same read-out and setting: as for `c1cnc2[nH]cc(-c3nc(-c4ccsc4)cs3)c2c1`, the figure is 66.1%; as for `Clc1nc2ccc(Br)cc2cc1-c1nc2ccccc2[nH]1`, 104%.
On to `Nc1nc(Cl)nc2c1ncn2C1O[C@H](CO)[C@@H](O)[C@@H]1F` (stereo partly drawn), for which the growth is 49.3%.
Regarding `COc1ccc([C@H]2[C@H](C(=O)Nc3cccnc3)c3ccccc3C(=O)N2c2ccccc2)cc1`, the growth is 74%.
Same read-out and setting: as for `COc1ccc(/C=C2\CCCC3C2=Nc2ccccc2NC3c2ccc(OC)cc2)cc1` (stereo not drawn), the figure is 101%; as for `O=S(=O)(NCCCNc1nccc(-c2cn(-c3ccccc3)nc2-c2ccc(Cl)c(O)c2)n1)c1ccccc1`, 42.9%.

For the next assay, the system named is BT-549 breast. Described as above. The note with it: 10 µM.
For the compound `Nc1ccc(-c2cccs2)cc1NC(=O)c1ccc(CCCC(=O)Nc2ccc(C3CC3N)cc2)cc1` (stereo not drawn), the growth is 96.5%.
The same measure, in the same setting: the value for `CCCc1cn(CC(=O)Nc2nc3ccccc3s2)nn1` was 103%; that for `O=C(CCCCCCC(=O)Nc1ccccc1)NO` was 53.9%.
Still for that read-out and setting: as for `O=[N+]([O-])c1ccc(/C(=C/c2ccccc2)[n+]2ccccc2)cc1`, the figure is 109%.
The same measure, in the same setting: as for `Oc1cccc(-c2nc3sccn3c2-c2ccncn2)c1`, the figure is 110%; as for `COc1ccc(/C(=N\N)C(=O)c2ccccc2)cc1` (tested in a mixture with another compound), 108%.
Turning to `COc1ccc(C(=O)N/N=C/c2cc(C(F)(F)F)ccc2Cl)cc1`, the growth is 96.1%.
For `OCC1OC2C(NC(=S)N2c2ccccc2)C(O)C1O` (stereo not drawn), the growth is 106%.
For `COc1cc2cc(Oc3ccc(NC(=O)Nc4cccc(C(F)(F)F)c4)cc3)c(C)nc2cc1OC`, the growth is -8.13% (active).
On the same count and under the same terms, as for `Cc1c2c[n+](C(C)C)ccc2c(C)c2c1[nH]c1ccccc12`, the figure is 2.83% (active); as for `CC(=O)Nc1ccc(S(=O)(=O)c2ccnc3cc(Cl)ccc23)cc1`, 94.9%; as for `CS(=O)(=O)c1nccc(-c2c(-c3cccc(OCCN4CCOCC4)c3)nc3sccn23)n1`, 108%.
The same measure, in the same setting: the value for `COc1ccc(Cc2cnc(N)nc2N)cc1OC` was 106%; that for `C=CCN(CC=C)C(=O)[C@H](CC)[C@@H]1CC[C@@H](C)[C@@H]([C@H](C)[C@@H](O)[C@@H](C)C(=O)[C@H](CC)C2O[C@]3(C=CC(=O)[C@]4(CC[C@@](C)([C@H]5CC[C@](O)(CC)[C@H](C)O5)O4)O3)[C@H](C)C[C@@H]2C)O1` (stereo partly drawn) was 54.8%.
Turning to `O=C1c2c(c(=O)[nH]c3ccccc23)CCN1Cc1ccccc1`, the growth was 87.1%.
Still for that read-out and setting: as for `COc1ccccc1-n1c(-c2csc(NC(C)=O)n2)n[nH]c1=S`, the figure is 94.7%; as for `Cc1ccc(NCCN(C)CC(C)O)c2c(=O)c3ccccc3sc12` (stereo not drawn), 84.4%.
Same read-out and setting: as for `CCNCC(=O)Nc1ccc(C(=O)OCC)cc1`, the figure is 102%; as for `COC(=O)C1OC1c1cc([N+](=O)[O-])ccc1OC` (stereo not drawn), 107%.
Same read-out and setting: as for `O=C1c2ccccc2C(=O)c2c1ccc1c(=O)n(-c3ccccc3C(F)(F)F)nnc21`, the figure is 52.8%; as for `Nc1ccccc1NC(=O)c1ccc(CCCC(=O)Nc2ccc(C3CC3N)cc2)cc1` (stereo not drawn), 47.4%.
As to `C=CCn1c(SCC(=O)Nc2ccc(C(=O)/C=C/c3ccc(OC)cc3)cc2)nnc1-c1ccc(OC)c(OC)c1`, the growth is 75.8%.
Still for that read-out and setting: as for `CN1C(C(=O)Nc2ccccn2)=C(O)c2sc(Cl)cc2S1(=O)=O`, the figure is 108%; as for `CC1/C=C/C=C/C=C/C=C/C=C/C=C/C=C/C(O[C@@H]2O[C@H](C)[C@H](O)[C@@H](O)[C@@H]2N)CC(O)C(C(=O)O)C(O)CC(=O)CC(O)CC(O)CC(O)CC(=O)CCCC(=O)CC(=O)OC1C(C)CC(C)C(O)CC(=O)c1ccc(N)cc1` (stereo partly drawn), -93% (active); as for `CCN(CC)CC(=O)N(CC)c1ccc(C)c(Cl)c1`, 98.1%.
The same measure, in the same setting: as for `NC(CSC(c1ccccc1)(c1ccccc1)c1cccc2ccccc12)C(=O)O` (stereo not drawn), the figure is 91.7%.
Take `O=C(CCn1cnc2c(cc(-c3ccccc3)n2-c2ccccc2)c1=O)Nc1ccc(F)cc1`: the growth is 57.8%.
For `COc1ccc(C(=O)CC(CC(=O)c2ccc(OC)cc2)c2c(C)nn(-c3ccccc3)c2Cl)cc1`, the growth is 92%.
Same read-out and setting: the value for `CCCN1CN2C(=O)N3CN(CCC)CN4C(=S)N(C1)C2C34` (stereo not drawn) was 89.5%; that for `NC1=NC(c2ccccc2)C2=C(N1)/C(=C/c1ccccc1)CCC2` (stereo not drawn) was 112%.
Still for that read-out and setting: the value for `C[C@]12CC[C@@H]3c4ccc(O)cc4CC[C@H]3[C@@H]1CC[C@@H]2NS(=O)(=O)c1ccc(C(F)(F)F)cc1` was 59%.
As for `OCC1OC(n2cnc3c(NCc4ccco4)ncnc32)C(O)C1O` (stereo not drawn), the growth was -23% (active).
With `COc1cc(C2CC(c3cc(Cl)c(C)cc3O)=NN2c2ccc(S(N)(=O)=O)cc2)cc(OC)c1OC` (stereo not drawn), the growth is 30.9%.
On the same count and under the same terms, as for `N=C1S/C(=C/c2ccc(-c3ccc4c(c3)C(=O)NC4=O)o2)C(=O)N1c1ccc(Br)cc1`, the figure is 60.3%; as for `c1cnc2[nH]cc(-c3nc(-c4ccsc4)cs3)c2c1`, 96.1%; as for `Clc1nc2ccc(Br)cc2cc1-c1nc2ccccc2[nH]1`, 85.9%.
Still for that read-out and setting: as for `Nc1nc(Cl)nc2c1ncn2C1O[C@H](CO)[C@@H](O)[C@@H]1F` (stereo partly drawn), the figure is 20.4%.
Same read-out and setting: as for `COc1ccc([C@H]2[C@H](C(=O)Nc3cccnc3)c3ccccc3C(=O)N2c2ccccc2)cc1`, the figure is 90.5%.
As to `COc1ccc(/C=C2\CCCC3C2=Nc2ccccc2NC3c2ccc(OC)cc2)cc1` (stereo not drawn), the growth was 79.6%.
Regarding `O=S(=O)(NCCCNc1nccc(-c2cn(-c3ccccc3)nc2-c2ccc(Cl)c(O)c2)n1)c1ccccc1`, the growth was 75.9%.
